# Hits are enriched below; roughly 15% of the tested compounds scored in any of these assays.
# ELG1 DNA repair: blocks ELG1-dependent DNA repair in HEK293T cells; AID 504467; 330,000 tested, 2.3% active; Potency, µM (highest dose often 46.1 µM), without a hit: at the highest dose activity change, negative = inhibition, actives largely listed as inhibitors; HEK293T ELG1-luciferase reporter, luminescence, 16 h; DNA damage induced by 5-fluorouridine; also: nearly all actives have a fitted effect of over 55% in size
#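 DMSO vehicle served as the neutral condition. Each well held 2,000 cells given 5-fluorouridine plus compound; after 16 hr at 37 °C/5% CO2, ONE-Glo was added and luciferase measured 30 min later.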
# RORgamma inh: ROR gamma (mouse) transcription inhibition. P51450. Drosophila S2 Gal4-RORgamma UAS-luciferase reporter, 20 h. Potency, µM (titrated, usually from 53.6 µM), without a hit: at the highest dose activity change, negative = inhibition, usual class: inhibitors. 310,000 tested, 5.4% active. AID 2551; also: nearly all actives have a fitted effect of over 60% in size
#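 A Gal4/UAS one-hybrid system in insect cells: metallothionein-promoter Gal4–ROR gamma fusion plus Photinus luciferase reporter. Copper sulfate 700 uM final, 20 hr ambient incubation, luminescent detection after 10 min with reagent.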
# ALOX12 inh: blocks human arachidonate 12S-lipoxygenase; P18054; purified 12hLO, xylenol orange hydroperoxide absorbance; Potency, µM (highest dose often 108 µM), without a hit: at the top dose activity change, negative = inhibition, usual class: inhibitors; 580,000 tested, 1.1% active; AID 1671190
# Target sequence (P18054 whole entry, looked up): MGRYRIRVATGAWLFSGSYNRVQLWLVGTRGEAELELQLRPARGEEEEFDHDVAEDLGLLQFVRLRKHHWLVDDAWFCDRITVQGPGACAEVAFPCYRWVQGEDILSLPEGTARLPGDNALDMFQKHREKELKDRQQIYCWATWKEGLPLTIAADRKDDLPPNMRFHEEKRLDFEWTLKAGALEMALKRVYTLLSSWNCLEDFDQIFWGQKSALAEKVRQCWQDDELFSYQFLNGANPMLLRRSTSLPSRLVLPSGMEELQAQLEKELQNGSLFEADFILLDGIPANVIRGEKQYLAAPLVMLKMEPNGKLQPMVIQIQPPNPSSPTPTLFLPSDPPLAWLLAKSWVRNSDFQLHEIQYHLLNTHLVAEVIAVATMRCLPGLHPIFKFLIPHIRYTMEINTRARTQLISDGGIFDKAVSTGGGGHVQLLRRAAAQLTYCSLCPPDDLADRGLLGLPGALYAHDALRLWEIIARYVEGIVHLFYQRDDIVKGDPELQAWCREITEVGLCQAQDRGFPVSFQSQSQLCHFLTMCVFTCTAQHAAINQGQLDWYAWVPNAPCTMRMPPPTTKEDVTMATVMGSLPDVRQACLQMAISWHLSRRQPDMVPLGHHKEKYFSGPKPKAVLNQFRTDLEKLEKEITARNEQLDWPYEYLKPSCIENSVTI
#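 Purified human 12hLO at 150 nM in 25 mM Hepes, 0.01% Triton X-100, pH 7.0, preincubated 15 min at room temperature with compound. Reaction started with 40 uM arachidonic acid, 30 min at room temperature. Hydroperoxide measured by Fe-xylenol orange, 573/405 nm absorbance ratio.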
# Gal4-VP16 FLuc: inhibits Gal4-VP16 luciferase reporter, ROR gamma counter-screen. Potency, µM (series often up to 53.6 µM), for the others: at the top dose activity, negative = inhibition, hits mostly inhibitors. 310,000 tested, 3.5% active. Drosophila S2 Gal4-VP16 UAS-luciferase, luminescence, 20 h;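 also: Gal4-VP16 expression switched on by copper sulfate through the metallothionein promoter; nearly all actives have a fitted effect of over 50% in size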
# DT40 TDP1 CPT: growth inhibition of DT40 Tdp1-/-;hTDP1 cells with camptothecin (screen for TDP1 inhibitors); chicken DT40 Tdp1-/-;hTDP1 cells + 20 nM CPT, ATP luminescence, 48 h; 420,000 tested, 12% active; Potency, µM (titrated, usually from 46.2 µM), for the others: at the top dose activity change, negative = growth inhibition, usual class: inhibitors; also: nearly all actives have a fitted effect of over 55% in size
#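 Chicken DT40 Tdp1-/- cells complemented with human TDP1, 400 cells/well, exposed to compounds plus 20 nM camptothecin for at least 48 h at 37 C; viability read as ATP content by CellTiter-Glo luminescence.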
# DT40 TDP1 no CPT: qHTS for Inhibitors of human tyrosyl-DNA phosphodiesterase 1 (TDP1): qHTS in cells in absence of CPT. 420,000 tested, 15% active. Potency, µM (series often up to 46.2 µM), inactives show at the highest dose activity change, negative = growth inhibition, usual class: inhibitors. DT40 Tdp1-/- hTDP1 cells, no CPT, ATP luminescence, 48 h; also: nearly all actives have a fitted effect of over 55% in size
#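 Chicken DT40 Tdp1-/- cells complemented with human TDP1, screened without camptothecin (DMSO vehicle only), 400 cells/well. Compounds pin-transferred, cells incubated at 37 °C for at least 48 hr. Growth read as ATP-dependent luminescence (CellTiter-Glo, 30 min at RT).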
# Numbers without * were called inactive; ? = inconclusive; . = no result shown; ! = a repeat was not active. Calls follow the shape of the dose curve; as a rule, active = well fitted curve in the direction sought with a large enough effect; inconclusive = small, poorly fitted or top-dose-only effect, or another doubt; inactive = no such curve, though single readings can be large; an effect the other way counts as inactive or inconclusive. % is scaled to controls: 0 for no effect and ±100 for the full control effect; potency is read from the fitted curve at half-maximal effect.
SMILES,ELG1 DNA repair,RORgamma inh,ALOX12 inh,Gal4-VP16 FLuc,DT40 TDP1 CPT,DT40 TDP1 no CPT
O=[N+]([O-])c1ccc(/C=N/Nc2ccc(S(=O)(=O)Nc3cccc(Cl)c3)cc2[N+](=O)[O-])cc1,.,.,14%,.,.,.
COc1cccc(NC(=O)Nc2ccc3snnc3c2)c1,.,.,0%,.,?,?
Cc1ccccc1OCC(=O)NCc1ccccc1,28%,5%,2%,-18%,-1%,5%
NC(c1csc(Nc2nncc3ccccc23)n1)C1CCCCC1 (configuration not stated),.,.,?,.,5.8µM*,5.8µM*
COc1ccc2[nH]c3c(c2c1)CCN1C(=O)C(CC(=O)NCc2cccc(C(F)(F)F)c2)C[C@H](C(=O)N2CCCCC2)[C@@]31CCc1ccccc1 (some centres not stated),-2%,.,-35%,.,16µM*,?
COc1cc(OC)cc(OC(C)C(=O)Nc2cc(Cl)ccc2OC)c1 (configuration not stated),.,.,-4%,.,.,.
Cc1cccc(C(=O)Nc2cnc3ccccc3c2)c1C,.,.,-3%,.,.,.
C=CCn1c(O)c(N=Nc2ccccc2)c2ccccc21,0%,?,?,5%,?,?
O=C(CN1CCN(c2ccc([N+](=O)[O-])c3cnccc23)CC1)Nc1cccc(F)c1,.,.,3%,.,.,.
Cc1ccc(NC(=O)C2CCCN2S(=O)(=O)c2cccc3nsnc23)c(Br)c1 (configuration not stated),.,.,-15%,.,?,21µM*
COc1ccc(-c2ccc(C(=O)NCc3ccccc3)c3occc23)c(C)c1,.,.,?,.,23µM*,?
CC(C)(C)S(=O)(=O)/C(C#N)=N/Nc1ccc(Cl)cc1,-35%,?,?,?,?,15µM*
CC(C)(C)OC(=O)NCCCCCNC(=O)c1nc[nH]c1C(=O)N1CCN(C(=O)OC(C)(C)C)CC1,?,.,?,.,?,16µM*
C[C@H]1CN([C@@H](C)CO)C(=O)c2cc(Br)cnc2O[C@@H]1CN(C)C(=O)Nc1ccc(C(F)(F)F)cc1,.,.,-10%,.,21µM*,23µM*
Cc1cc(C(=O)CN2C(=O)c3ccccc3S2(=O)=O)c(C)n1-c1ccccc1,?,11µM*,?,11µM*,21µM*,23µM*
COc1cccc(/C=C/c2nc(C#N)c(NCCCn3ccnc3)o2)c1,.,.,44%,.,.,.
Nc1ccc(-n2cc(-c3ccccc3)[nH]c2=S)cc1,?,8.9µM*,?,?,2%,1%
CCCCNC(=O)c1cc2n(n1)CCCN(Cc1ccc(C)cc1)C2=O,.,.,-16%,.,?,?
Cc1nc2c(c(C)nn2-c2ccccc2)c(C)c1CCC(=O)NCCc1ccccc1,.,.,3%,.,21µM*,21µM*
COc1ccc(CNC(=O)c2c(Nc3ccccc3C)sc(C(=O)c3ccccc3)c2N)cc1,.,.,-1%,.,?,5.2µM*
COc1cc(C(=O)Nc2nc3ccccc3[nH]2)ccc1OC(F)F,?,5µM*,-19%,7.9µM*,21µM*,15µM*
COc1ccccc1N1CCN(C(=O)/C=C/c2ccccc2)CC1,10%,-8%,0%,19%,?,16µM*
CCOC(=O)N1CCC(n2c(SCC(=O)c3ccccc3)nc3ccsc3c2=O)CC1,?,-12%,-13%,2%,2.6µM*,2.9µM*
